This note sets out measurements from PubChem BioAssay (NCATS).

In experiment [1] the target is Glucocorticoid receptor (Homo sapiens) (UniProt P04150). Nature of the experiment: qHTS assay for small molecule antagonists of glucocorticoid receptor signaling (AID 588533; active means well fitted inhibition curve with a large enough effect in the signal ratio, with a control signal flat, not every such curve was filed as active; the % refers to the signal ratio;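 further: cells stimulated with 2 nM dexamethasone as agonist; on the % scale 0 is the no-effect control and ±100 the full control effect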). In a few lines: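 Antagonist-mode qHTS: compound titrations added to GRE-bla HeLa cells, then dexamethasone 2 nM final; 18 h, 37 C. CCF4 FRET fluorescence normalized to dexamethasone and DMSO; IC50 from Hill fit.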

Experiment [2] concerns the target Peroxisome proliferator-activated receptor gamma (Homo sapiens) (UniProt P37231). Kind of experiment: qHTS assay for small molecule agonists of peroxisome proliferator-activated receptor gamma signaling (AID 588536; active means well fitted curve in the direction sought with a large enough effect in the signal ratio, with a control signal flat, not every such curve was filed as active; the % refers to the signal ratio;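 further: 0% = DMSO basal wells and 100% = rosiglitazone at 2 µM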). In short, it runs like this:
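GeneBLAzer PPAR-gamma-UAS-bla HEK293 cells in 1% charcoal/dextran-treated FBS medium were treated 16 h at 37 C with compounds. Beta-lactamase activity was read by CCF4 ratio (460/530 nm). Response was normalized to 2 uM rosiglitazone (100%) and DMSO, then Hill-fitted for EC50 and efficacy.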
(Quantitative high-throughput screening tests each substance at several concentrations.)

Experiment [3] addresses Vitamin D3 receptor (Homo sapiens) (UniProt P11473). Nature of the experiment: qHTS assay for small molecule antagonists of vitamin D receptor signaling (AID 588541).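 Further: receptor activated by calcitriol during compound treatment; series mostly up to about 77 µM; on the % scale 0 is the no-effect control and ±100 the full control effect.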 In a few lines:
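Antagonist-mode beta-lactamase reporter assay: HEK293T VDR-UAS-bla cells were exposed to titrated compound alongside 1-alpha,25-dihydroxyvitamin D3 at 3 nM final for 16 h. Values were normalized to the 50 nM agonist control and DMSO basal, with IC50 and efficacy from Hill equation fits.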

For experiment [4] the target is unchanged. Kind of experiment: qHTS assay for small molecule agonists of vitamin D receptor signaling (AID 588543).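 Further: 0% = DMSO basal and 100% = reference agonist control.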 In short, it runs like this:
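β-lactamase reporter, VDR-UAS-bla HEK293T, agonist mode. Cells plated 5 h at 37 °C, compound titration 16 h at 37 °C, CCF4 dye 2 h RT, ratio 460/530 nm. Hill fit → EC50, efficacy vs 50 nM 1α,25-(OH)2D3.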

A short description of experiment [5]: qHTS assay for small molecule agonists of retinoid X receptor alpha signaling (AID 588544).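 On activation: 0% = DMSO basal wells and 100% = reference agonist.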 The note with it: HEK293T RXRa-UAS-bla, beta-lactamase reporter, 18 h; 530 nm emission.
Experiment [6] concerns the target Retinoic acid receptor RXR-alpha (Homo sapiens) (UniProt P19793). Described as above.
Experiment [7] deals with Thyroid hormone receptor beta (Homo sapiens) (UniProt P10828). Kind of experiment: qHTS assay for small molecule agonists of thyroid hormone receptor beta signaling (AID 588545).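 Further: 0% = DMSO only and 100% = 10 nM T3.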 In a few lines:
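TR-UAS-bla GripTite HEK 293 cells (2500/well, medium with 2% charcoal/dextran FBS) were treated in agonist mode for 18 h at 37 C, titrated. Beta-lactamase was read by CCF4 ratio after 2 h; normalized to 10 nM T3 (100%) and DMSO, Hill-fitted for EC50 and efficacy.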

Experiment [8] is described as follows: qHTS assay for small molecule antagonists of retinoid X receptor alpha signaling (AID 588546; active means well fitted inhibition curve with a large enough effect in the signal ratio, with a control signal flat, not every such curve was filed as active; the % refers to the signal ratio;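 further: cells stimulated with 9-cis-retinoic acid as agonist; on the % scale 0 is the no-effect control and ±100 the full control effect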). To be noted: HEK293T RXRa-UAS-bla, beta-lactamase ratio, antagonist mode; measured here: W530 green channel, cytotoxicity proxy. In a few lines: (§1)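 Beta-lactamase reporter inhibition, read as CCF4 fluorescence ratio (ex 405, em 460/530 nm) after 2 h at RT. HEK293T UAS-bla cells, 2500/well, were stimulated with 9-cis-RA at 500 or 100 nM final alongside test compound for 18 h at 37 C.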

For experiment [9], the target named is Retinoic acid receptor RXR-alpha (Homo sapiens) (UniProt P19793). Described as above. To be noted: HEK293T RXRa-UAS-bla, beta-lactamase ratio, antagonist mode. In a few lines:
as §1

Experiment [10] deals with Thyroid hormone receptor beta (Homo sapiens) (UniProt P10828). Kind of experiment: qHTS assay for small molecule antagonists of thyroid hormone receptor beta signaling (AID 588547; active means well fitted inhibition curve with a large enough effect in the signal ratio, with a control signal flat, not every such curve was filed as active; the % refers to the signal ratio;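 further: cells stimulated with 0.4 nM T3 agonist during compound exposure; series mostly up to about 77 µM; on the % scale 0 is the no-effect control and ±100 the full control effect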). To be noted: TR-UAS-bla HEK293, beta-lactamase ratio, antagonist mode, 18 h. In short, it runs like this: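 Inhibition of T3-driven (0.4nM final) beta-lactamase reporter activity was measured over 0.59 nM to 92 uM compound after 18 h at 37 C. The cells were GripTite HEK293 TR-UAS-bla in charcoal/dextran-stripped serum, with CCF4 ratio read-out and IC50 from Hill fits.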

In experiment [11] the target is Voltage-gated inwardly rectifying potassium channel KCNH2 (Homo sapiens) (UniProt Q12809). Kind of experiment: qHTS Assay for Small Molecule Inhibitors of the Human hERG Channel Activity (AID 588834; active means well fitted inhibition curve with a large enough effect;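 further: top concentration of the series differs between compounds; on the % scale 0 is the no-effect control and ±100 the full control effect; lower thallium flux fluorescence means stronger hERG block; nearly all actives have a fitted effect of over 50% in size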). In a few lines: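 Concentration-response qHTS measuring drop in thallium-sensitive dye signal. U2OS cells carrying BacMam hERG; compound exposure ~10 min, then stimulation buffer and 2 min read at 1 sec intervals.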

Experiment [12] can be described thus: qHTS assay for small molecule activators of the p53 signaling pathway (AID 651743; active means well fitted activation curve with a large enough effect in the signal ratio, not every such curve was filed as active; the % refers to the signal ratio; further: series mostly up to about 92 µM; % of control where 0% means no effect). The note with it: HCT-116 p53RE-bla, beta-lactamase FRET ratio, 16 h; stronger effect = higher value. In short, it runs like this:
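Screen for p53 pathway agonists uses stably transfected p53RE-bla HCT-116 cells, 4,000 per well, treated 16 h at 37 C with compounds in DMSO.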

Experiment [13] is described as follows: qHTS assay for small molecule antagonists of peroxisome proliferator-activated receptor delta signaling (AID 588535; active means well fitted inhibition curve with a large enough effect in the signal ratio, with a control signal flat, not every such curve was filed as active; the % refers to the signal ratio;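 on max response: cells co-treated with a PPAR-delta agonist as stimulator during compound exposure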). To be noted: HEK293T PPARd-UAS-bla, beta-lactamase FRET ratio, 18 h; 460 nm channel. In a few lines: (§2)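 Cell-based beta-lactamase assay in antagonist mode: 4000 HEK293T PPAR-delta-UAS-bla cells per well, 5 hr preincubation then 18 hr compound incubation at 37 C. IC50 obtained by Hill equation fitting.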

Experiment [14] has as its target Peroxisome proliferator-activated receptor delta (Homo sapiens) (UniProt Q03181). The description is as above. In short, it runs like this:
as §2

In experiment [15] the target is Peroxisome proliferator-activated receptor gamma (Homo sapiens) (UniProt P37231). Kind of experiment: qHTS assay for small molecule antagonists of peroxisome proliferator-activated receptor gamma signaling (AID 588537; active means well fitted inhibition curve with a large enough effect in the signal ratio, with a control signal flat, not every such curve was filed as active; the % refers to the signal ratio;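 further: reporter cells co-stimulated with 50 nM rosiglitazone agonist during compound treatment; % of control where 0% means no effect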). In short, it runs like this: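 Inhibitors of agonist-stimulated UAS-bla reporter activity were sought in HEK293 cells; rosiglitazone (50 nM) defined full signal and DMSO baseline. Curves fitted to Hill model gave IC50 and efficacy.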

The nature of experiment [16]: qHTS assay for small molecule agonists of the antioxidant response element (ARE) signaling pathway (AID 651741; active means well fitted activation curve with a large enough effect in the signal ratio; the % refers to the signal ratio; further: % of control where 0% means no effect). In short, it runs like this:
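Seeding 2,000 ARE-bla HepG2 cells per well preceded a 5 h incubation at 37 C/5% CO2 and a 16 h compound exposure at 37 C. Beta-lactamase reporter activity was then quantified by fluorescence after 2 h with LiveBLAzer B/G FRET substrate.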

Experiment [17] is described as follows: qHTS assay for small molecule activators of the nuclear factor-kappa B (NF-kB) signaling pathway (AID 651749; active means well fitted activation curve with a large enough effect in the signal ratio; the % refers to the signal ratio; further: series mostly up to about 77 µM; % of control where 0% means no effect). The note with it: NF-kB-bla ME-180 cells, beta-lactamase FRET ratio, 16 h; stronger effect = higher value. In a few lines: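 Stably transfected ME-180 line; NF-kB response element upstream of beta-lactamase. Treatment: compound or DMSO, 16 hr. Detection: fluorescent FRET substrate.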

Records with an inconclusive call do not appear. The source made the active and inactive calls. Unless noted, the call rests on the fitted dose curve.

Sequence of Voltage-gated inwardly rectifying potassium channel KCNH2 (Homo sapiens) (Q12809 whole entry, looked up): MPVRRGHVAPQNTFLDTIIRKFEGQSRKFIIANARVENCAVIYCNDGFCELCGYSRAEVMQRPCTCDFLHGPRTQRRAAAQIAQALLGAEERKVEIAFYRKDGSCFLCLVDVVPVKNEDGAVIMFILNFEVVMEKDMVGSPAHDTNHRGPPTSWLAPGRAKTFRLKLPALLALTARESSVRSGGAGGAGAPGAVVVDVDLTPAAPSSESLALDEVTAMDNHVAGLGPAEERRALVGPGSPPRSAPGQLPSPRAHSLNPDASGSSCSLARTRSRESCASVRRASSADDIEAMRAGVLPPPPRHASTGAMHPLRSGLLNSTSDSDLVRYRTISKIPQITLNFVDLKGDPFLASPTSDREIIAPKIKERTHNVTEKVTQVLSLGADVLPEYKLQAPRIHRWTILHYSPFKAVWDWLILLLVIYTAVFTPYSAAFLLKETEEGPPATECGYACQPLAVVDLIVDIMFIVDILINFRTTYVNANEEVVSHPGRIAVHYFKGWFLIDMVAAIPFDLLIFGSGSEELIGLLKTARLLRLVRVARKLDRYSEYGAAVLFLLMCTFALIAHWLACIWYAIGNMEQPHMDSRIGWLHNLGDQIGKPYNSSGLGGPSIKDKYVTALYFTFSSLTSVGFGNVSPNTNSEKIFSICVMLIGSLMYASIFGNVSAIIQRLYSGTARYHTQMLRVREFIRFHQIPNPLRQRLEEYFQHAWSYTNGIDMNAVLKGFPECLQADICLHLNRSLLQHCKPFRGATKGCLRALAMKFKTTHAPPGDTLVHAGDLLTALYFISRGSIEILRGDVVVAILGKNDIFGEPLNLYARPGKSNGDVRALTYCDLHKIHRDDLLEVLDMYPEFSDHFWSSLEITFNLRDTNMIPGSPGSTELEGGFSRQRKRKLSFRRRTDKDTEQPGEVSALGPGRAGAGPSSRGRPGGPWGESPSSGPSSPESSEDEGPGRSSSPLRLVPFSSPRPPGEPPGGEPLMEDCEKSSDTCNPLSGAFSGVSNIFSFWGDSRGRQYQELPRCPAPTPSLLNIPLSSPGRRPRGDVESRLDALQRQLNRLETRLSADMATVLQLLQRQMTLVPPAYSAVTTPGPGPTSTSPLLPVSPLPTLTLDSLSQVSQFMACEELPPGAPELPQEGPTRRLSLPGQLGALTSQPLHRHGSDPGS
Sequence of Glucocorticoid receptor (Homo sapiens) (P04150 whole entry, looked up): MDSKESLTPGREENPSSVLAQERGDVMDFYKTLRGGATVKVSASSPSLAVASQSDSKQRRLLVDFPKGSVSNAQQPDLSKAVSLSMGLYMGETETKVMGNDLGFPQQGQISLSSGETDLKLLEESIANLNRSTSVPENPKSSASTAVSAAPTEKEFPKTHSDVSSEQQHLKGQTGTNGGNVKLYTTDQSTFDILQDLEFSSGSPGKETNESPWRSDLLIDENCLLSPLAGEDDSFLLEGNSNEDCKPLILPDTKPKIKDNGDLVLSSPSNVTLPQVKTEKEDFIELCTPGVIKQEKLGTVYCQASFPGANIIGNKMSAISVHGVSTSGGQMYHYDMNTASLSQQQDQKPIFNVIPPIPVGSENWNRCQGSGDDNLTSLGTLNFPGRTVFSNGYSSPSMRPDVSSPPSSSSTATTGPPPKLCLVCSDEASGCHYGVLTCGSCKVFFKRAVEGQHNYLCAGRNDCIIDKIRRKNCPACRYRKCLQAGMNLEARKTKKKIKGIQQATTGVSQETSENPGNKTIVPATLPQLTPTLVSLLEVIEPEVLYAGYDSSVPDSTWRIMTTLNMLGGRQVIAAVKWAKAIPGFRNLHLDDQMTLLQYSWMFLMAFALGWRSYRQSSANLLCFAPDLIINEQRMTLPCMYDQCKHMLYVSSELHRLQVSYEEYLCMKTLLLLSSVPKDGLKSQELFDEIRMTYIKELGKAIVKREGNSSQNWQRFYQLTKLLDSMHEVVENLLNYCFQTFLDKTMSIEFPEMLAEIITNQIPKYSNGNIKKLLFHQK
Sequence of Peroxisome proliferator-activated receptor delta (Homo sapiens) (Q03181 whole entry, looked up): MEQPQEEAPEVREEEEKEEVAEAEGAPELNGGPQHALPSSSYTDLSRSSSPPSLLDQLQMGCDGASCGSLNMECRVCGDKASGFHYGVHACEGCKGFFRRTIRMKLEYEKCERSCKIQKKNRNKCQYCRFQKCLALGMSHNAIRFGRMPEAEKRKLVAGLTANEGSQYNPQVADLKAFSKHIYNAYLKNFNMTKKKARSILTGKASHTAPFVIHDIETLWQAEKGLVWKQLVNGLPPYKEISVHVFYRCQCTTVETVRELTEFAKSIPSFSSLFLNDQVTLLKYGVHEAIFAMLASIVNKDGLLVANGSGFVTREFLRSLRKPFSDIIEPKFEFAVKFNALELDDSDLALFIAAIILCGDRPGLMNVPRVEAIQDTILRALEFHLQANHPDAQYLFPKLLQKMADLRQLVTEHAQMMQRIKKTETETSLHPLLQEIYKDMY
Sequence of Peroxisome proliferator-activated receptor gamma (Homo sapiens) (P37231 whole entry, looked up): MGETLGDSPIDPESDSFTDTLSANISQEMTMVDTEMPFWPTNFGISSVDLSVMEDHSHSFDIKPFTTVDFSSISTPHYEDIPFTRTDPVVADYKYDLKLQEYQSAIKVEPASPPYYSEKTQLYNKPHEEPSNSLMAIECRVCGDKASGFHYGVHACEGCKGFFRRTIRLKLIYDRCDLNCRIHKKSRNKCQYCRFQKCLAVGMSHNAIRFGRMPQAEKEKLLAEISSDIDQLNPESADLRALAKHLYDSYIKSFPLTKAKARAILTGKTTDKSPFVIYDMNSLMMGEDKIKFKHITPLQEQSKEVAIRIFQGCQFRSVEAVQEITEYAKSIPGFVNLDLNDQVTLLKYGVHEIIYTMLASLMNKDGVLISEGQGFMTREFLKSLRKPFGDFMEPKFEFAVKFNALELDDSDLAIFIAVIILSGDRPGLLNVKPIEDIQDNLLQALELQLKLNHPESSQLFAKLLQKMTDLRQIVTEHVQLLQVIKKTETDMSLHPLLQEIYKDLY
Sequence of Vitamin D3 receptor (Homo sapiens) (P11473 whole entry, looked up): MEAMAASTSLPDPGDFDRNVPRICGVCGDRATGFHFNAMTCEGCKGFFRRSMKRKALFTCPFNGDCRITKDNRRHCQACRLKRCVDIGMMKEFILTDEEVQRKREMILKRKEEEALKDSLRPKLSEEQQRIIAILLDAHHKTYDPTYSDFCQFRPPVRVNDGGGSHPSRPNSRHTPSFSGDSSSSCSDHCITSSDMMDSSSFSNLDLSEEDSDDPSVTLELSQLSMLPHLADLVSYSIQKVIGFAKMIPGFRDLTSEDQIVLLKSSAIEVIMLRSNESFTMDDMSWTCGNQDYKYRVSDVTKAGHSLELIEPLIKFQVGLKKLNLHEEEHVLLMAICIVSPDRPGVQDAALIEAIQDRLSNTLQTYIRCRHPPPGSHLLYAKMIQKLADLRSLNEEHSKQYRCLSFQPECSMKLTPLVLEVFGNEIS
Sequence of Retinoic acid receptor RXR-alpha (Homo sapiens) (P19793 whole entry, looked up): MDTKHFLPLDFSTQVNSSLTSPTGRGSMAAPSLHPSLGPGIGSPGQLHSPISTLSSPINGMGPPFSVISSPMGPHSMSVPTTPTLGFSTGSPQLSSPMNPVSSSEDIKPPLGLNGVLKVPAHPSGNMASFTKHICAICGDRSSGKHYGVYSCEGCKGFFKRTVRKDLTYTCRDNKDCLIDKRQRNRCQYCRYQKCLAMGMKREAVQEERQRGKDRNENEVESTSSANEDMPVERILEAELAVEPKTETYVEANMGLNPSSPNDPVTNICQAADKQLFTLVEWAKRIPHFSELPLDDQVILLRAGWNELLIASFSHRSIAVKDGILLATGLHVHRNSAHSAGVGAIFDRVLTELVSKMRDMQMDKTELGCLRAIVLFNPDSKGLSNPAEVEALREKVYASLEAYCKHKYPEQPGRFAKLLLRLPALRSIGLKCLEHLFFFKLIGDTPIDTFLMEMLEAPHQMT
Sequence of Thyroid hormone receptor beta (Homo sapiens) (P10828 whole entry, looked up): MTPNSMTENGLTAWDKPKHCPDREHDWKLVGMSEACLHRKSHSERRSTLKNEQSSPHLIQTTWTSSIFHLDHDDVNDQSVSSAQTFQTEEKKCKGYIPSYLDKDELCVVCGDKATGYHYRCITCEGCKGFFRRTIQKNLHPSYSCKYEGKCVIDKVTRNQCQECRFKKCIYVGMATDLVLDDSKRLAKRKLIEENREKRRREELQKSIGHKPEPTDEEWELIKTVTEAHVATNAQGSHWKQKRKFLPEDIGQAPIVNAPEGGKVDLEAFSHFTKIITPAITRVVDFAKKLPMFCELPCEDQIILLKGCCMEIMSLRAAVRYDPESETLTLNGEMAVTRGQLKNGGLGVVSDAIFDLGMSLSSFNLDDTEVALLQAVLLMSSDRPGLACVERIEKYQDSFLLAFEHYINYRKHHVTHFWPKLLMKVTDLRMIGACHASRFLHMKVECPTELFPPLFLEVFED

As to `Cc1ccccc1C=O`, the result in experiment [1], in experiment [2], in [3], in [4], in experiment [6] and in [7] was inactive. Besides, the max response in [5] is -10.4%; in experiment [8], 9.24%; in [9], 9.95% (inactive). The activity change % (negative = inhibition) in experiment [10] is 20.8% (inactive). In addition, the Potency result in experiment [11] was “inactive”. The activation in experiment [12] was 3.12% (inactive).
As to `Cc1cc(C)cc(N)c1`, the max response in experiment [13] is -0.443%; in [5], -7.06%; in experiment [8], 1.47%; in experiment [9] it was 9.88% (inactive). The Potency result in [14], in [11] and in experiment [16] was “inactive” throughout. The compound was classed as inactive in experiment [2], in [15], in experiment [3], in experiment [4], in experiment [6] and in [7]. The activity change % (negative = inhibition) in [10] is -11.7% (inactive). The activation in experiment [12] was -1.89% (inactive); in experiment [17], 0.882% (inactive).
On to `O=C(O)c1ccccc1C(=O)O`, for which the call in [1], in experiment [6] and in experiment [7] was inactive. In addition, the max response is 14.7% in experiment [13], 13.6% in experiment [5], 4.98% in [8] and -5% (inactive) in experiment [9]. Also, the Potency entry in [14] and in [11] was “inactive” in each case. Further, in experiment [10], the activity change % (negative = inhibition) was 0.364% (inactive). Moreover, the activation is -2.08% (inactive) in experiment [12] and -0.93% (inactive) in experiment [17].
As to `CCOC(C)(C)C`, the max response is -1.23% in experiment [13], -2.56% in experiment [5], -1.08% in experiment [8] and 3.08% (inactive) in experiment [9]. Further, the Potency result in experiment [14], in experiment [11] and in experiment [16] was “inactive” in each case. Also, the call in experiment [2], in experiment [15], in experiment [3], in experiment [4] and in experiment [7] was inactive. In addition, the activity change % (negative = inhibition) in [10] is -6.37% (inactive). Besides, the activation in experiment [12] is -0.539% (inactive); in experiment [17], 0.0467% (inactive).
`O=[N+]([O-])c1cccc(Cl)c1`: the max response is 4.21% in experiment [13], -8.32% in [5], -3.93% in experiment [8] and 7.77% (inactive) in experiment [9]. The Potency entry in [14], in [11] and in [16] was “inactive” each time. In addition, the result in experiment [2], in experiment [15], in [3], in experiment [4], in [6] and in [7] was inactive. For the same compound, the activity change % (negative = inhibition) in experiment [10] is -12.9% (inactive). The activation is -3.73% (inactive) in experiment [12] and 0.464% (inactive) in experiment [17].
Consider `CCCCC(CC)C(=O)O` (stereo not drawn), for which the max response in experiment [13] is 18%; in experiment [5], 12.4%; in experiment [8] it was -3.23%; in experiment [9], 4.48% (inactive). Moreover, the Potency entry in experiment [14], in experiment [11] and in experiment [16] was “inactive” throughout. Besides, the result in [2], in experiment [15], in experiment [6] and in experiment [7] was inactive. In addition, in experiment [10], the activity change % (negative = inhibition) was -2.96% (inactive).
For `O=Cc1ccccc1Cl`, the compound was classed as inactive in experiment [1], in experiment [2], in [15], in experiment [3], in experiment [4] and in [6]. In addition, the result in [7] was inactive. Also, the max response in experiment [5] was -11.2%; in experiment [8], 3.56%; in experiment [9], 26.5% (inactive). Also, in experiment [10], the activity change % (negative = inhibition) is 5% (inactive). Also, the Potency result in [16] is “inactive”. Moreover, the activation in experiment [17] is -1.13% (inactive).
As for `CCNS(=O)(=O)c1ccc(C)cc1`, the call in [1], in experiment [2] and in [6] was inactive. Further, the max response in [13] is 8.52%; in experiment [5], 7.68%; in experiment [8], 0.888%; in experiment [9] it was 3.72% (inactive). In addition, the Potency result in [14], in [11] and in experiment [16] was “inactive” each time. Besides, the activity change % (negative = inhibition) in experiment [10] is -4.68% (inactive). For the same compound, the activation in [12] was -2.94% (inactive).
